Assay outcomes from PubChem BioAssay.
The list is not random: actives were taken first. Their share in the collection is about 1.5%.
FEN1 inhibitor = blocks human flap endonuclease 1; P39748; Recombinant FEN1 flap cleavage, fluorescence, 15 min; Potency, µM (doses to about 114 µM), without a hit: top-dose activity change, negative = inhibition, actives largely listed as inhibitors; 390,000 tested, 0.35% active; AID 588795; note: potency is the fitted concentration of half-maximal effect; nearly all actives have a fitted effect of over 65% in size
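Concentration–response screening of FEN1 (10 nM): 15 min compound preincubation at room temperature, reaction started with 50 nM substrate and read at 0 and 15 min. Corrected, normalized data were fitted by a four-parameter Hill equation.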
WRN helicase inh = WRN helicase (human) inhibition. Q14191. WRN helicase unwinding, fluorescent forked duplex, kinetic. Potency, µM (doses to about 114 µM), without a hit: at the highest dose activity change, negative = inhibition, actives largely listed as inhibitors. 360,000 tested, 0.46% active; note: potency is the fitted concentration of half-maximal effect; nearly all actives have a fitted effect of over 55% in size
Target sequence (Q14191 whole entry, looked up): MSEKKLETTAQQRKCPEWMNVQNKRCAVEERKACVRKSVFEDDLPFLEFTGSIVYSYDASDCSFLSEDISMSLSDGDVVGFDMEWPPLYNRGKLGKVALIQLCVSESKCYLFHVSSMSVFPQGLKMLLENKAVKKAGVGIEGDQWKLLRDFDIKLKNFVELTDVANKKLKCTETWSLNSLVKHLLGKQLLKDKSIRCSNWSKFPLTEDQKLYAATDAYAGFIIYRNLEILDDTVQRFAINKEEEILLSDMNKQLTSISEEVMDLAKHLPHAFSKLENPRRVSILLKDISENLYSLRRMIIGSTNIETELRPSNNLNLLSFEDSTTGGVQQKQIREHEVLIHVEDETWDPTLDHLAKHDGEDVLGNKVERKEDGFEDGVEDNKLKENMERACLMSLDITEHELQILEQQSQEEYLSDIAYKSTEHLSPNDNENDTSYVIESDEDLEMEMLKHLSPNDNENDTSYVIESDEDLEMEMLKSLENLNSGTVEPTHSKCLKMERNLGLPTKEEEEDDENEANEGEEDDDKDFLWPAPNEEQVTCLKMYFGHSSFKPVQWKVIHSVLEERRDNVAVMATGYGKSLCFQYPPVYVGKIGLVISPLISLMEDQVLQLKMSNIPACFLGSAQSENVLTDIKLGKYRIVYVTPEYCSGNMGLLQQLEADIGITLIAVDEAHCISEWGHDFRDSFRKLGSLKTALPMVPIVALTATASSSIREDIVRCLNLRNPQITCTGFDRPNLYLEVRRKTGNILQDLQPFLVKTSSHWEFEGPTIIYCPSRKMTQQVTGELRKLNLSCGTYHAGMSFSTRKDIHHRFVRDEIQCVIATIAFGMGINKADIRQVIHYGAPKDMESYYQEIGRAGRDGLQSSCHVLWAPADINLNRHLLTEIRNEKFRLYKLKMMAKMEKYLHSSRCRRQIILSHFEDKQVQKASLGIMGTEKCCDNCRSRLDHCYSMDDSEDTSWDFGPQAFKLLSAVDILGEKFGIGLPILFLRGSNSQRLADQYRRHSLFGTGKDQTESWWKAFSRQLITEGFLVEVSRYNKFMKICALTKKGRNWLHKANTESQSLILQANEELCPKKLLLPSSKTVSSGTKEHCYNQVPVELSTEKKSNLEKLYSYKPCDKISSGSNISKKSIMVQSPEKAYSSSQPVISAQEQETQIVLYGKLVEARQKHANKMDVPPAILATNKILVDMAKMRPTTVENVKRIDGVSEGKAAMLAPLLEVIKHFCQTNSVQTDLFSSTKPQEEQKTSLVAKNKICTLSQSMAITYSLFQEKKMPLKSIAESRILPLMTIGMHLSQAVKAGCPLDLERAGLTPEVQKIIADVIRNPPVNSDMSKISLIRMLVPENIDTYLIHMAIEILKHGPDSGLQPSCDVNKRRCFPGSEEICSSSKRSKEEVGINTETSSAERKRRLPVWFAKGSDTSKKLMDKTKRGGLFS
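Primary qHTS, 1536-well format. 20 nM WRN + compound, 15 min RT; start with 100 nM forked fluorophore/quencher duplex, 2 mM ATP (final); kinetic read ex 525/em 598 nm.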
PI5P4K alpha inh = blocks human PI5P4K alpha kinase activity; PI5P4Kalpha enzyme, ADP-Glo luminescence, 60 min; active compounds read low; max response, %; 330,000 tested, 1.2% active; AID 652105; active = max response of -50% or lower; inconclusive = between -30% and -50%; inactive = -30% or higher; note: value at the top dose of about 77 µM
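Quantitative HTS of the MLSMR library against PI5P4Kalpha with substrate. ATP added last at 5 microM final; room temperature, 60 minutes. Remaining ATP depleted, ADP converted and read as luminescence.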
TDP1 block = TDP1 (human) enzyme inhibition; Q9NUW8; recombinant TDP1, AlphaScreen DNA substrate cleavage; Potency, µM (top dose mostly 130 µM), for the others: at the highest dose activity change, negative = inhibition, hits mostly inhibitors; 350,000 tested, 0.28% active; note: potency is the fitted concentration of half-maximal effect; nearly all actives have a fitted effect of over 40% in size
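Recombinant human Tdp1 (E. coli-expressed, 1 nM final) preincubated with compounds 15 min at room temperature, then 5'-biotin/3'-phosphotyrosine-FITC DNA substrate (15 nM final) added for 5 min. AlphaScreen beads (10 ug/ml final) added 10 min; cleavage lowers signal.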
Tb PFK block = inhibitors of T. brucei phosphofructokinase. O15648. AID 485367. 330,000 tested, 0.17% active. Potency, µM (highest dose often 57.5 µM), for inactives: at the highest dose activity, negative = inhibition, actives largely listed as inhibitors. T. brucei PFK, ADP-Glo luminescence;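 note: potency is the fitted concentration of half-maximal effect; 0% = uninhibited 1x PFK enzyme wells and -100% = no-enzyme wells; nearly all actives have a fitted effect of over 60% in size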
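Activity is normalized to no-enzyme wells (full inhibition) and 1.25 nM enzyme wells (no inhibition). Reaction: 0.5 mM F6P, 0.1 mM ATP, 45 min RT, ADP-Glo luminescence; concentration-response curves fitted and classed by quality.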
Tb PGK inh = blocks T. brucei phosphoglycerate kinase; P07378; PGK/GAPDH coupled, Kinase-Glo luminescence, 60 min; Potency, µM (titrated, usually from 57.5 µM), without a hit: at the highest dose activity change, negative = inhibition, actives largely listed as inhibitors; 380,000 tested, 0.043% active; AID 602233; note: potency is the fitted concentration of half-maximal effect; nearly all actives have a fitted effect of over 60% in size
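Luminescent ATP detection (Kinase-Glo Plus) follows a 60-minute room-temperature incubation, with wells lacking PGK as controls. Buffer: 100 mM TEA (pH 7.6), 5 mM MgCl2, 0.01% Tween-20. Coupling enzyme GAPDH (100 nM final) supplies unstable 1,3-BPG in-well.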
Numbers without * were called inactive; i = inactive; ? = inconclusive; . = not tested or not shown; ! = a repeat was not active; [ ] = dose if it differs, or a comment. Unless noted, calls come from the whole dose curve; as a rule, active = well fitted curve in the direction sought with a large enough effect; inconclusive = small, poorly fitted or top-dose-only effect, or another doubt; inactive = no such curve, though single readings can be large; an effect the other way counts as inactive or inconclusive. Unless noted, % is set by controls: 0 for no effect and ±100 for the full control effect.

SMILES	FEN1 inhibitor	WRN helicase inh	PI5P4K alpha inh	TDP1 block	Tb PFK block	Tb PGK inh
C=C1C/C(=C\C)C(=O)O[C@@H]2CCN3CC=C(COC(=O)[C@@]1(C)O)[C@H]23	.	.	.	5%[56.1 µM]	.	.
COc1cc2c(cc1O)C[C@H]1c3c(cc(OC)c(O)c3-2)CCN1C	.	.	.	-11%	.	.
CCOc1ccc(C=C2C(=O)NC(=S)NC2=O)cc1OCC	2%	?	?	.	.	-6%
Cc1cc(NC(=O)COC(=O)c2c(C)nn(Cc3ccccc3)c2C)no1	5%	3%	-2	5%	4%	-1%
Cc1cc(/C=C2\C(=O)NC(=O)N(Cc3ccccc3Cl)C2=O)c(C)n1-c1ccc(C(=O)O)cc1	-25%	56µM*	-52*	22µM*	-20%	?
NS(=O)(=O)c1ccc(CCNC(=O)c2ccc(Cl)c(S(=O)(=O)N3CCCCC3)c2)cc1	?	-23%	-5	-2%	-2%	5%
CCN1CCN(Cc2cc(Br)cc(Br)c2O)CC1	-3%	-5%	2	7%	-4%	16%
COC(=O)Nc1nc2ccccc2[nH]1	-2%	4%	-4	14%	.	0%
C/C(=N\NC(=O)c1ccccc1O)c1c(O)n(Cc2ccccc2)c(=O)[nH]c1=O	-1%	-19%	-71*	1%	0%	-12%
Cc1ccc2c(C)cccc2c1	13%	3%	-71*	10%	.	2%
CCC(=O)Nc1cc(C(=O)O)ccc1S(=O)(=O)c1ccc(C)cc1	?	?	-6	20µM*	7%	?
CC(C)CN(CC(C)C)c1ccc(C=C2C(=O)NC(=S)NC2=O)cc1[N+](=O)[O-]	-5%	56µM*	-101*	-2%	-13%	-11%
CN1C(=O)/C(=C\c2ccc(N3CCCCCC3)cc2)C(=O)NC1=S	-8%	-17%	-56*	0%	-6%	-6%
CCOc1ccc(Cl)cc1CNCCc1ccc(F)cc1	5%	2%	0	0%	2%	0%
Cc1cccc(N2C(=O)NC(=O)/C(=C/c3ccc([N+](=O)[O-])o3)C2=O)c1	20µM*	28µM*	-78*	.	?	?
Cc1ccc(N2C(=O)/C(=C/c3ccc(CN(CCC#N)S(C)(=O)=O)o3)C(=O)NC2=S)cc1C	.	.	.	-1%	-11%	.
C=CCN1CCc2cccc3c2C1Cc1ccc(O)c(O)c1-3 (centres undefined)	.	.	.	6%	.	.
CN(C)c1c([N+](=O)[O-])cc(N2C(=O)C=CC2=O)cc1[N+](=O)[O-]	-1%	35µM*	-86*	.	.	0%
N/C(=N/[N+](=O)[O-])N1CCN(C(=O)Oc2ccc([N+](=O)[O-])cc2)CC1	7%	2%	-6	.	2%	.
C=CCN1C(=O)/C(=C/c2ccc(Br)s2)C(=O)NC1=S	?	56µM*	-94*	.	-7%	-2%
Cc1ccc(/C=C2\C(=O)NC(=S)N(c3cccc(F)c3)C2=O)o1	?	50µM*	-77*	-4%	1%	-18%
Cc1[nH]c2ccccc2c1P(=S)(c1ccccc1)c1ccccc1	.	.	.	0%	.	.
CCCCCOc1c(OC)ccc2cc(C(=O)NCc3ccc4c(c3)OCO4)c(=O)[nH]c12	.	.	.	8%	.	.
CN1C(=O)/C(=C/c2ccc(Cl)s2)C(=O)NC1=S	-24%	14µM*	-80*	-6%	2%	-2%
CCCN1[C@@H]2C[C@@H](O)CC[C@@H]2C[C@H]1C(=O)OC	.	.	.	4%	.	.
SMILES	FEN1 inhibitor	WRN helicase inh	PI5P4K alpha inh	TDP1 block	Tb PFK block	Tb PGK inh
CCOC(=O)C1OC1(C)c1ccccc1 (centres undefined)	.	.	.	10%	.	.
C(CCOCC1CO1)COCC1CO1 (centres undefined)	.	.	.	14%	.	.
CC(C)CC(N)C1(c2ccc(Cl)cc2)CCC1 (centres undefined)	.	.	.	4%	.	.
CCOc1cc(C=C2C(=O)NC(=O)NC2=O)ccc1OS(=O)(=O)c1ccccc1	-11%	45µM*	-63*	7%	4%	5%
ClCCNc1nc2ccc(Cl)cc2[nH]1	-1%	-7%	.	2%	-15%	1%
CCCCCCn1c(=O)c(C(=O)Nc2nnc(C)s2)c(O)c2ccccc21	.	.	.	1%	0%	.
Cc1ncc(C[n+]2csc(CCOP(=O)(O)O)c2C)c(N)n1	.	.	.	15%	.	.
Cc1sc(-n2c(C)cc(C=C3C(=O)NC(=O)NC3=O)c2C)c(C#N)c1C	9%	-13%	7	-5%	0%	-11%
Cc1cc(N2CCOCC2)ccc1/C=C1\C(=O)NC(=O)N(c2ccccc2)C1=O	5%	-6%	-26	.	?	-9%
Cc1ccc(N2C(=O)NC(=O)/C(=C\C=C\c3ccco3)C2=O)cc1C	?	16µM*	?	-5%	?	-6%
CCOc1ccc(N2C(=O)/C(=C/c3ccc(C)o3)C(=O)NC2=S)cc1	22µM*	45µM*	-76*	.	3%	?
COc1ccc(/C=C2\C(=O)NC(=S)N(C)C2=O)cc1C	50µM*	20µM*	-57*	.	-4%	10µM*
O=C(N/N=C/c1c(O)n(CCC2=CCCCC2)c(=S)[nH]c1=O)c1ccccc1	-16%	-20%	-59*	8%	11%	3%
CN(C)C1C(=O)C(C(N)=O)=C(O)C2(O)C(=O)C3=C(O)c4c(O)cccc4C(C)(O)C3C(O)C12 (centres undefined)	-8%	-35%	-54*	.	?	i
CCOC(=O)[C@]12Cc3cc(C)ccc3[C@H]1N(Cc1ccccc1)C(=O)c1cc(OC)ccc12	.	-7%	1	.	.	.
CCOc1ccc(NS(=O)(=O)c2ccc(Cl)c(N=Nc3c(O)[nH]c(=S)[nH]c3=O)c2)cc1Br	.	?	?	.	.	22µM*
Nc1nc(SCCC(F)=C(F)F)n[nH]1	-3%	2%	11	5%	3%	1%
O=C(NCc1cccnc1)Nc1ccc([N+](=O)[O-])cc1	3%	13%	0	3%	-12%	i
COc1ccc(Cc2c(O)[nH]c(=S)[nH]c2=O)cc1	13%	-36%	-56*	5%	1%	7%
CCOC(=O)N(C)C(=O)CSP(=S)(OCC)OCC	.	.	.	15%	.	.
Cc1cc(N2CCCC2)ccc1C=C(C#N)C#N	-1%	?	-1	5%	-3%	-8%
COc1ccc(N2C(=O)NC(=O)/C(=C/c3cccc(OC(=O)c4cccs4)c3)C2=O)cc1Cl	6%	?	?	-5%	-1%	-12%
CCC#N	.	.	.	12%	.	.
COC(=O)[C@H]1C(=O)c2ccccc2O[C@@](C(=O)OC)(c2ccccc2)[C@@H]1c1ccccc1	.	.	.	3%[21 µM]	.	.
Cc1cc(N2CCCCC2)ccc1C=C1C(=O)N(C)C(=S)N(C)C1=O	-1%	-36%[57.1 µM]	-60*	6%	0%	-1%
O=C(O)CCC(=O)NCCC1=c2ccccc2=N/C1=C\c1c(O)n(Cc2ccc(F)cc2)c(=S)[nH]c1=O	-10%	79µM*	-85*	35µM*	?	-6%
CCOc1cc(/C=C2\C(=O)NC(=O)N(CCc3ccc(F)cc3)C2=O)ccc1O	?	-11%	-58*	.	0%	-3%
CCN(CC)c1ccc(C=C2C(=O)NC(=S)NC2=O)cc1	?	-17%	-62*	.	?	.
